Results filed as inconclusive are left out. The source made the active and inactive calls. Rule for the calls: active = hit-call score of the fitted dose curve at least 0.9, where 1 is the maximum; inconclusive = response in the unintended direction; inactive = score below 0.9.

A short description of this assay: ERF_FR_GPCR_rPY2: Eurofins (ERF) G Protein-Coupled Receptor (GPCR) Radioligand Binding LeadHunter Assay for rat P2Y Receptor (Non-Selective) Agonism. As for the experimental part:
ERF_FR_GPCR_rPY2 is a biochemical, single-readout assay that uses extracted gene-proteins in a cell-free assay. Measurements were taken 1 hour after chemical dosing in a 96-well plate. See Non-Selective Rat P2Y GPCR Binding (Agonist Radioligand) Assay, Cerep.ERF_FR_GPCR_rPY2 is an assay component calculated from the ERF_FR_GPCR_rPY2 assay. It is designed to measure radioligand binding using a type of binding reporter as detected by scintillation counting with radiometry technology.Data from the assay component ERF_FR_GPCR_rPY2 was analyzed at the assay endpoint, ERF_FR_GPCR_rPY2, in the positive analysis fitting direction relative to DMSO as the negative control and baseline of activity. Using a type of binding reporter, gain-of-signal activity can be used to understand changes in binding as they relate to gene P2RY1. To generalize the intended target to other relatable targets, this assay endpoint is annotated to the gpcr intended target family, where the subfamily is P2Y.
Rat cells are incubated for 60 minutes at room temprature with [35S]dATPalpha S (10 nM) ligand and Datpalphas as control inhibitor. Test Sample Requirements: Minimum for 1) Screen: 60 ul of 10 mM stock -OR- 1 mg (pre-weighed) for 10 uM final testing. 2) Dose Response: 90 ul of 10 mM stock -OR- 1 mg (pre-weighed) for a top concentration at 10 uM.
`O=C(/C=C/c1ccc(O)cc1)CC(=O)/C=C/c1ccc(O)cc1`: the half-maximal activity concentration (AC50) was 937 nM (active).

In general, AC50 refers to the midpoint of the concentration-response curve, whichever way the signal moves.

Values taken from PubChem BioAssay AID2284171 (EPA ToxCast).
